Data as given in PubChem BioAssay (NCATS).
Inconclusive results are not listed. Activity calls are given as the source filed them. Unless noted, calls come from the whole dose curve; as a rule, active = well fitted curve in the direction sought with a large enough effect; inconclusive = small, poorly fitted or top-dose-only effect, or another doubt; inactive = no such curve, though single readings can be large; an effect the other way counts as inactive or inconclusive.

Experiments:
[1] = P-glycoprotein substrates identified in KB-3-1 adenocarcinoma cell line, qHTS therapeutic library screen (AID 1346986); settings: KB-3-1 parental cells viability, CellTiter-Glo, 72 h; series mostly up to 44.5 µM; note: nearly all actives have a fitted effect of over 60% in size
Procedure, shortened: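 KB-3-1 parental cells and P-gp-overexpressing KB-8-5-11 (colchicine omitted during assay) plated at 500 cells/well, dosed in dose-response, incubated 72 h at 37 degree C. CellTiter-Glo luminescence read; KB-8-5-11 also tested with tariquidar.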

[2] = P-glycoprotein substrates identified in KB-8-5-11 adenocarcinoma cell line, qHTS therapeutic library screen (AID 1346987); settings: KB-8-5-11 (P-gp overexpressing) viability, CellTiter-Glo, 72 h; series mostly up to 44.5 µM; note: nearly all actives have a fitted effect of over 65% in size
Procedure, shortened: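 P-gp-mediated resistance screen: KB-8-5-11 cells treated 72 h with compounds in dose-response. CellTiter-Glo viability.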

[3] = NS1 protein of Zika virus - qHTS assay to identify small molecule inhibitors in human HEK 293 cells (AID 1347053); settings: HEK293 ZIKV MR766 infection, NS1 TR-FRET, 24 h; series mostly up to 46.1 µM; note: nearly all actives have a fitted effect of over 55% in size; note: potency is the fitted concentration of half-maximal effect
Procedure, shortened: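 Following 20 h seeding, HEK 293 cells took compound, then 1 h later ZIKV MR766 (MOI = 0.5). Incubation ran 24 h at 37 C before TR-FRET detection of NS1; a drop in signal indicates inhibition.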

[4] = qHTS for Inhibitors of the Functional Ribonucleoprotein Complex (vRNP) of Lassa (LASV) Arenavirus: LASV Primary Screen - GLuc reporter signal (AID 1347082; calls by dose curve; tested in HEK293 reporter line; note: nearly all actives have a fitted effect of over 60% in size; note: potency is the fitted concentration of half-maximal effect); settings: LASV minigenome vRNP, Gaussia luciferase reporter; series mostly up to 57.5 µM
[5] = qHTS for Inhibitors of the Functional Ribonucleoprotein Complex (vRNP) of Lassa (LASV) Arenavirus: Viability assay - alamar blue signal for LASV Primary Screen (AID 1347083; calls by dose curve; tested in HEK293 reporter line; note: nearly all actives have a fitted effect of over 80% in size; note: potency is the fitted concentration of half-maximal effect); settings: cell viability, alamar blue fluorescence (LASV minigenome counter-screen); series mostly up to 57.5 µM
[6] = qHTS for Inhibitors of the Functional Ribonucleoprotein Complex (vRNP) of Lymphocytic Choriomeningitis Arenaviruses (LCMV): Viability assay - alamar blue signal for LCMV Primary Screen (AID 1347085; calls by dose curve; tested in HEK293 reporter line; note: nearly all actives have a fitted effect of over 80% in size; note: potency is the fitted concentration of half-maximal effect); settings: alamar blue viability counter-screen, LCMV vRNP screen cells; series mostly up to 57.5 µM
[7] = target: Nucleoprotein (Lymphocytic choriomeningitis virus (strain Armstrong)) (UniProt P09992); experiment: qHTS for Inhibitors of the Functional Ribonucleoprotein Complex (vRNP) of Lymphocytic Choriomeningitis Arenaviruses (LCMV): LCMV Primary Screen - GLuc reporter signal (AID 1347086; calls by dose curve; note: nearly all actives have a fitted effect of over 70% in size; note: potency is the fitted concentration of half-maximal effect); settings: LCMV minigenome vRNP cell assay, Gaussia luciferase reporter; series mostly up to 57.5 µM
[8] = Identifying Small Molecule Inhibitors of Pancreatic Cancer Stem Cells (A2780, Spheroid) (AID 1259357); settings: Potency: A2780 spheroid viability; series mostly up to 46.1 µM;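 note: spheroids pre-formed over 14 days in stem cell medium on hydrogel; compound exposure lasted 48 h before the ATP luminescence read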
Procedure, shortened: (§1)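 Pre-formed 14-day tumor spheroids or adherent cells dosed and incubated 48 h, 37C, 5% CO2. Viability assessed by CellTiter-Glo.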

[9] = Identifying Small Molecule Inhibitors of Pancreatic Cancer Stem Cells (SN12C, Adherent) (AID 1259358); settings: viability/growth inhibition; series mostly up to 46.1 µM;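 note: cell survival measured after 48 h of compound exposure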
Procedure, shortened: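 After a 4 h attachment period, compounds were pinned into wells and cultures held 48 h under standard incubator conditions. Viability was then measured as CellTiter-Glo luminescence following 10 min at room temperature.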

[10] = Identifying Small Molecule Inhibitors of Pancreatic Cancer Stem Cells (SN12C, Spheroid) (AID 1259360); settings: Potency: SN12C spheroid viability; series mostly up to 46.1 µM
Procedure, shortened: as §1

[11] = Identifying Small Molecule Inhibitors of Pancreatic Cancer Stem Cells (Panc1, Adherent) (AID 1259362); settings: Potency: viability; series mostly up to 46.1 µM;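 note: compound exposure lasted 48 h before the viability read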
Procedure, shortened: as §1

[12] = Natriuretic polypeptide receptor (hNpr1) antagonism - Pilot counterscreen GloSensor control cell line (AID 1347045; calls by dose curve); settings: HEK293 cGMP GloSensor cells, SNP-stimulated luminescence, 20 min; series mostly up to 38.3 µM
Procedure, shortened: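 This counterscreen uses HEK293 cells expressing the GIP/pGS-40F cGMP biosensor. Compound-treated cells are challenged with 50 uM sodium nitroprusside, and the luciferase signal is compared before and after stimulation.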

[13] = target: Atrial natriuretic peptide receptor 1 (Homo sapiens) (UniProt P16066); experiment: Natriuretic polypeptide receptor (hNpr1) antagonism - Pilot screen (AID 1347049; calls by dose curve;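 note: agonist-evoked cGMP luminescence read 20 min after hNppA addition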); settings: hNpr1 cells, antagonist mode cGMP read-out; series mostly up to 57.5 µM
Procedure, shortened: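 HEK293 cells co-expressing hNpr1 and the GloSensor pGS-40F cGMP luciferase sensor were preloaded with 2% GloSensor reagent for 2 h. Compounds were added for 30 min at room temperature, then cells were stimulated with 0.1 nM hNppA for 20 min before luminescence readout.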

[14] = target: Atrial natriuretic peptide receptor 2 (Homo sapiens) (UniProt P20594); experiment: Natriuretic polypeptide receptor (hNpr2) antagonism - Pilot subtype selectivity assay (AID 1347050; calls by dose curve); settings: NPR2-expressing cells, cGMP antagonist-mode read-out; series mostly up to 38.3 µM
Procedure, shortened: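 cGMP-sensor HEK293/hNpr2 cells; 2% GloSensor reagent 2 h RT; compounds 30 min; baseline luminescence read; 1 nM hNppC agonist 20 min RT; final luminescence read by CCD camera. Antagonism = reduced post-agonist signal.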

[15] = target: T1, Tyrosine-protein phosphatase non-receptor type substrate 1 (Homo sapiens) + Leukocyte surface antigen CD47 (Homo sapiens) (UniProt P78324+Q08722); experiment: CD47-SIRPalpha protein protein interaction - HTRF assay qHTS validation (AID 1347058; active = well fitted curve in the direction sought with a large enough effect in the signal ratio, not every such curve was filed as active; the % refers to the signal ratio); settings: TR-FRET HTRF CD47-His / biotin-SIRPalpha binding, ratio 665/615; series mostly up to 38.3 µM
Procedure, shortened: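 TR-FRET read (Ch1/Ch2 ratio) of soluble extracellular CD47 and Avi-biotinylated SIRPalpha domains in PBS pH 7.4 with 0.05% IGEPAL; 7-point compound titration. Sequential 30 min room-temperature steps; non-biotinylated SIRPalpha as control inhibitor.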

[16] = target: T1, Tyrosine-protein phosphatase non-receptor type substrate 1 (Homo sapiens) + Leukocyte surface antigen CD47 (Homo sapiens); experiment: CD47-SIRPalpha protein protein interaction - Alpha assay qHTS validation (AID 1347059); settings: AlphaScreen CD47-His/biotin-SIRPalpha binding, LOPAC; series mostly up to 38.3 µM;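 note: bead proximity luminescence from CD47 binding SIRPalpha after compound preincubation with SIRPalpha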
Procedure, shortened: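 Soluble extracellular domains: Avi-tag biotinylated SIRPalpha (25 nM) preincubated 30 min RT with compound, then 6His-CD47 (12.5 nM) 30 min; Ni-NTA acceptor and streptavidin donor beads (10 ug/mL) 30 min, AlphaScreen read. PBS pH 7.4, 0.05% IGEPAL.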

Measured: Potency

Chain of Nucleoprotein (Lymphocytic choriomeningitis virus (strain Armstrong)) (P09992 whole entry, looked up): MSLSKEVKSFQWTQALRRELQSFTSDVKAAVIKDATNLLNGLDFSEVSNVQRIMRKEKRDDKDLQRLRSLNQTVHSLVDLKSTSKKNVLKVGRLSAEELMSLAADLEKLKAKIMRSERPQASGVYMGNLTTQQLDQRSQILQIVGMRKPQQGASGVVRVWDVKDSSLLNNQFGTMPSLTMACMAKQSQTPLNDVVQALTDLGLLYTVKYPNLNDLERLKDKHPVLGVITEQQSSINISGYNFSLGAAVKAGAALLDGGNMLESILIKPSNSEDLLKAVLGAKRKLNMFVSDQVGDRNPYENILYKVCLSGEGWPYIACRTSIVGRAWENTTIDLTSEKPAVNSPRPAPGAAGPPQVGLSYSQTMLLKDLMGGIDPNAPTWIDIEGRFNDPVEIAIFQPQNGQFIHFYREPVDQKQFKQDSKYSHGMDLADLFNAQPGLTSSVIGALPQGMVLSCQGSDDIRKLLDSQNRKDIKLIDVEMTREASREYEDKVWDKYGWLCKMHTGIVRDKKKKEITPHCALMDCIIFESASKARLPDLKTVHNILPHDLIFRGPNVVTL
T1 sequence (P78324 whole entry, looked up, the tested form may be a part): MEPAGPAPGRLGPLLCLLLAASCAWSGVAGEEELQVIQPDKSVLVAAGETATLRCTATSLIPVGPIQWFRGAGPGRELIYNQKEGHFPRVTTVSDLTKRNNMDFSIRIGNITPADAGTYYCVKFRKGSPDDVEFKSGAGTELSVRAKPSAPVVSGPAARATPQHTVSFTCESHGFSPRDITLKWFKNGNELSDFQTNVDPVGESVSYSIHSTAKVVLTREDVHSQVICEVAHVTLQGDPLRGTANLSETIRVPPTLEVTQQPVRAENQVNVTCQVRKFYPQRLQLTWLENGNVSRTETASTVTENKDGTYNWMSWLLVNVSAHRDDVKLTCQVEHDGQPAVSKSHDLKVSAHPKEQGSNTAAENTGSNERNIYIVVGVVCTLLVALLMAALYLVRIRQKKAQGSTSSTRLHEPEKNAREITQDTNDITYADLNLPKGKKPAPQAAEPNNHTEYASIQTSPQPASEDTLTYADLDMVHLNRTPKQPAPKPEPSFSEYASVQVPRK
T1 sequence (Q08722 whole entry, looked up, the tested form may be a part): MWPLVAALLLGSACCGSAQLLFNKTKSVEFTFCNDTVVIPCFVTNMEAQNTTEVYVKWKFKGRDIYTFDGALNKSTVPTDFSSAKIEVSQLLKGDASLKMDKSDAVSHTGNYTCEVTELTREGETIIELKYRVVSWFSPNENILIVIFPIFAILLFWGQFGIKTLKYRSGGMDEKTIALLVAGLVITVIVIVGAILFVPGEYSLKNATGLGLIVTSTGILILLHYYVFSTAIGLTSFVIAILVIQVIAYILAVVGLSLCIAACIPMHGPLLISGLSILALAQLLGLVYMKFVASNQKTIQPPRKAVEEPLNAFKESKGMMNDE
Chain of Atrial natriuretic peptide receptor 1 (Homo sapiens) (P16066 whole entry, looked up): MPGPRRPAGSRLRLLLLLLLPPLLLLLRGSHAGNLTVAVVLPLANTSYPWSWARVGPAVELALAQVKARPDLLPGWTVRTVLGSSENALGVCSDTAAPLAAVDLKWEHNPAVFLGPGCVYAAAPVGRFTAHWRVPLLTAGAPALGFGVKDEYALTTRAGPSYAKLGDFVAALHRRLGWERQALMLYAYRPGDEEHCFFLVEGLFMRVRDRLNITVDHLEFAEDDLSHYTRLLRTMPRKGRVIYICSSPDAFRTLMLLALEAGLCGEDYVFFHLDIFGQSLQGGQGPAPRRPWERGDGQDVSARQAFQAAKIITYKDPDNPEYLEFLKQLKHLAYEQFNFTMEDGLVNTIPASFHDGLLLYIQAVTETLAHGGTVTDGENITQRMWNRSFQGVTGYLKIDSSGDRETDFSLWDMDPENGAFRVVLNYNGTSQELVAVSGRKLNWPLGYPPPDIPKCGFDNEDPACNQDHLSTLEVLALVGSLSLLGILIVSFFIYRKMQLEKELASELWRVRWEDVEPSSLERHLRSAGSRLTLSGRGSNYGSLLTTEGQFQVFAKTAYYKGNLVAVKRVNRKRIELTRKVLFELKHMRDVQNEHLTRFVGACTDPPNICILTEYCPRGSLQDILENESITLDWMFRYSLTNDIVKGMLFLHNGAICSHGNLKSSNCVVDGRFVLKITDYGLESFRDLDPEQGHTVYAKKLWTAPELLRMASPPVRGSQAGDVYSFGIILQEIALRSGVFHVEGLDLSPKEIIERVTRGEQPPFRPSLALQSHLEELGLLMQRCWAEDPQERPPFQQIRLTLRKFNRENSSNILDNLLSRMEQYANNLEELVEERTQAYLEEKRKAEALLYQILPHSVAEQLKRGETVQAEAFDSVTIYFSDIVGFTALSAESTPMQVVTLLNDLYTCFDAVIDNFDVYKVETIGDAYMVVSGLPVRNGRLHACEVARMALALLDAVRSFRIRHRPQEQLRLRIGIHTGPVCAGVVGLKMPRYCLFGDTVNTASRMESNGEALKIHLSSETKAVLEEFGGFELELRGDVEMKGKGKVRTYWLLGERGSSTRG
Chain of Atrial natriuretic peptide receptor 2 (Homo sapiens) (P20594 whole entry, looked up): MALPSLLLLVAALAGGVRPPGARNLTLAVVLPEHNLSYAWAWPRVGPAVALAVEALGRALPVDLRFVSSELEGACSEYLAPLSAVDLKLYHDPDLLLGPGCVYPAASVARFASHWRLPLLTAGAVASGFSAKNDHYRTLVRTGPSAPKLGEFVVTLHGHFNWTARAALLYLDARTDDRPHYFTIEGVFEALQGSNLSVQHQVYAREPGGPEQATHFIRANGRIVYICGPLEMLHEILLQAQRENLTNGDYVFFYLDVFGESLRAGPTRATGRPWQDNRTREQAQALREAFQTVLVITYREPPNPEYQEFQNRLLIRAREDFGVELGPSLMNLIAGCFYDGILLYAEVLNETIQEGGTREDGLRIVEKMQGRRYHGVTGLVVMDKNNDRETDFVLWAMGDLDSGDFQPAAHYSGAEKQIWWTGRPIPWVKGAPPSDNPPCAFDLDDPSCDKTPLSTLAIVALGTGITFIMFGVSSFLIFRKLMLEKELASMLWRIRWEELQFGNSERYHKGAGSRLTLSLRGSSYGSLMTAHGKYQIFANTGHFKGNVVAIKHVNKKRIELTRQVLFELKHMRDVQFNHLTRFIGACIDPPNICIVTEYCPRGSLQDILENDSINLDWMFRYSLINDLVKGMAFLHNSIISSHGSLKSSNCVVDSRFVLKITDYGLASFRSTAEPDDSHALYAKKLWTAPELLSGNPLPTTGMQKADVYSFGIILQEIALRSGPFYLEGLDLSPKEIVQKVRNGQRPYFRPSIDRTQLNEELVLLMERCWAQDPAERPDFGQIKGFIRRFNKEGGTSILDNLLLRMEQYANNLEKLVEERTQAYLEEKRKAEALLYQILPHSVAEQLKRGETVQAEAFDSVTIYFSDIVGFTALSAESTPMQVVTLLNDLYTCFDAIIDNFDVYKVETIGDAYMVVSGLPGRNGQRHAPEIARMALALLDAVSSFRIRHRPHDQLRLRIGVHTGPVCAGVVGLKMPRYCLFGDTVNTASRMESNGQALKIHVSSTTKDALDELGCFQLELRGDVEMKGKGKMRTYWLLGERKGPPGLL

COC1=C[C@@H]2[C@@H]3Cc4ccc(OC)c(O)c4[C@]2(CCN3C)CC1=O
inactive: [1] | [2] | [3]
active: [4] 19.3 µM | [5] 19.3 µM | [6] 21.7 µM | [7] 6.11 µM

COc1ccc2c(c1)CN(C)CC2c1ccc(Cl)c(Cl)c1 (stereo not drawn)
inactive: [1] | [2] | [3] | [4] | [6] | [7]
active: [5] 7.69 µM

c1ccc2c(CN3CCNCC3)cccc2c1
inactive: [1] | [2] | [3] | [4] | [5] | [6] | [7]

O=C(Oc1ccc([N+](=O)[O-])cc1)N1CCC(C(O)(c2ccc3c(c2)OCO3)c2ccc3c(c2)OCO3)CC1
inactive: [8] | [9] | [10] | [11] | [2] | [3] | [4] | [7]
active: [5] 24.3 µM | [6] 3.06 µM

O=c1[nH]c2ccccc2n1C1CCN(Cc2ccc(-c3[nH]c4cc5ncnc5cc4nc3-c3ccccc3)cc2)CC1
inactive: [1] | [2] | [6] | [7]
active: [3] 18.7 µM

CCN1C[C@]2(OC(=O)c3ccccc3NC(C)=O)CC[C@H](OC)[C@@]34[C@H]5CC6[C@@H](OC)C[C@](O)(C(C[C@@H]23)[C@@H]14)[C@@]5(O)[C@@H]6OC
inactive: [1] | [2] | [3] | [4] | [5] | [6] | [7]

CC[C@@H](C(N)=O)N1CCCC1=O
inactive: [2] | [12] | [13] | [14] | [3] | [15] | [16] | [6] | [7]

CCNC(=O)CC1N=C(c2ccc(Cl)cc2)c2cc(OC)ccc2-n2c(C)nnc21 (stereo not drawn)
inactive: [1] | [2] | [3]
active: [5] 7.69 µM | [6] 1.53 µM | [7] 2.43 µM
